Assay results taken from PubChem BioAssay (NCI).
“And” between values parts separate entries of the source, which are not always exact repeats. Equal entries are not always repeated. Compounds without any hit were thinned out: in the full panel of roughly 79,000, 15% have a hit. The source made the active and inactive calls. Rule as the data show it: active = growth inhibition above about 70%; inactive = the rest.

Key:
[1] = NCI Yeast Anticancer Drug Screen. Data for the mec2-1 strain (AID 157); conditions: S. cerevisiae mec2-1 strain, hits give high values
Method in brief: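 Each compound was tested on mec2-1 yeast, a strain altered in DNA damage repair or cell cycle control. Growth inhibition is reported relative to vehicle.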

[2] = NCI Yeast Anticancer Drug Screen. Data for the sgs1 mgt1 strain (AID 161);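 also: 0% = growth of cultures given vehicle only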; conditions: S. cerevisiae sgs1 mgt1 strain, hits give high values
Method in brief: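 Test agents were incubated with a DNA-repair-mutant yeast strain. Growth was then read and compared against vehicle-treated controls.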

[3] = NCI Yeast Anticancer Drug Screen. Data for the cln2 rad14 strain (AID 165);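 also: 0% = growth equal to vehicle treated cultures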; conditions: S. cerevisiae cln2 rad14 strain, hits give high values
Method in brief: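 Test compounds were added to cln2 rad14 yeast cultures; inhibition of growth was then determined by comparison with vehicle treatment.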

[4] = NCI Yeast Anticancer Drug Screen. Data for the bub3 strain (AID 167); conditions: S. cerevisiae bub3 mutant strain, hits give high values
Method in brief: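 Inhibition values come from growth of compound-treated mutant yeast normalised to vehicle-treated controls.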

[5] = NCI Yeast Anticancer Drug Screen. Data for the mlh1 rad18 strain (AID 175); conditions: S. cerevisiae mlh1 rad18 strain growth inhibition, hits give high values
Method in brief: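 Inhibition values reflect reduced growth of mutant yeast versus vehicle-treated controls following compound exposure; the mutations affect DNA damage repair.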

[6] = NCI Yeast Anticancer Drug Screen. Data for the rad50 strain (AID 155);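 also: 0% = growth of vehicle-only cultures of the same strain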; conditions: S. cerevisiae rad50 strain growth inhibition; at 50.0 µM; hits give high values
Method in brief: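 A DNA repair-deficient yeast mutant serves as the test organism; compound-induced growth inhibition is calculated against vehicle-treated cells.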

[7] = at 5.0 µM (retest, dose inferred, filed as 0.5)
[8] = at 50.0 µM (retest, dose inferred, filed as 5.0)

Measured: growth inhibition

CCNC(=O)CCl
inactive: [1]; at 50.0 µM 1.2% | [2]; at 50.0 µM 21.4% | [3]; at 50.0 µM -2% | [4]; at 50.0 µM -0.9% | [5]; at 50.0 µM 10.4%

CCOC(=O)CC(=O)c1ccccc1
inactive: [6] 16.9% and -9.6% | [1]; at 50.0 µM -17.6% and -2% | [5]; at 50.0 µM 14.1% and -15.7%

CCOP(O)(=S)OCC
inactive: [1]; at 50.0 µM 23.4% and 10.2% and 2.35% | [2]; at 50.0 µM 11.6% and 7.65% and -4.2% | [3]; at 50.0 µM -2.05% and 20.1% and 6.7% | [4]; at 50.0 µM -15.8% and -14.5% and -14% | [5]; at 50.0 µM 17% and 18.8% and 3.2%

CCCNC1=C(C)C(=O)C2=C(C1=O)[C@H](COC(N)=O)[C@]1(OC)[C@@H]3N[C@@H]3CN21
inactive: [1]; [7] 15% | [1]; at 50.0 µM 38.9% | [2]; [7] 11% | [2]; [8] 64% | [2]; at 50.0 µM 39.6% | [3]; [7] 5% | [3]; at 50.0 µM 51.7% | [4]; [7] 2% | [4]; [8] 37% | [4]; at 50.0 µM 9.7% | [5]; [7] 47%
active: [1]; [8] 76% | [3]; [8] 79% | [5]; [8] 93% | [5]; at 50.0 µM 79.8%

O=C1C2C(C(=O)N1c1ccc(O)cc1)C1(Cl)C(Cl)=C(Cl)C2(Cl)C1(Cl)Cl (stereo not drawn)
inactive: [1]; at 50.0 µM -11.8% | [2]; at 50.0 µM 1.9% | [3]; at 50.0 µM -0.1% | [4]; at 50.0 µM -19.6% | [5]; at 50.0 µM 1%

O=[N+]([O-])C=C([SH2+])[SH2+].O=[N+]([O-])C=C([SH2+])[SH2+].[Ni+2].c1ccc(C[P+](c2ccccc2)(c2ccccc2)c2ccccc2)cc1
inactive: [1]; [7] 7% | [2]; [7] 5% | [2]; [8] 52% | [3]; [7] -7% | [3]; [8] 19% | [4]; [7] -1% | [4]; [8] 47% | [5]; [7] 26%
active: [1]; [8] 72% | [1]; at 50.0 µM 97.7% | [2]; at 50.0 µM 96.7% | [3]; at 50.0 µM 87.8% | [4]; at 50.0 µM 96.2% | [5]; [8] 83% | [5]; at 50.0 µM 93.3%

[O-][n+]1c2ccccc2nn1-c1ccc(N(CCCl)CCCl)cc1
inactive: [6] 7.2% | [1]; at 50.0 µM 0.35% | [3]; at 50.0 µM -6.95% | [4]; at 50.0 µM -16.9% | [5]; at 50.0 µM -22.1%

O=C(O)CN1CCN(CC(=O)O)CC(=O)[O][Hg][O]C(=O)C1
active: [1]; [7] 100% | [1]; [8] 100% | [1]; at 50.0 µM 99.4% | [2]; [7] 99% | [2]; [8] 99% | [2]; at 50.0 µM 99.5% | [3]; [7] 99% | [3]; [8] 99% | [3]; at 50.0 µM 98.3% | [4]; [7] 100% | [4]; [8] 100% | [4]; at 50.0 µM 99.3% | [5]; [7] 99% | [5]; [8] 99% | [5]; at 50.0 µM 99.2%

NNC(=O)NC(=O)NN
inactive: [1]; at 50.0 µM 5.4% | [2]; at 50.0 µM 4.6% | [3]; at 50.0 µM -8.95% | [4]; at 50.0 µM -0.15% | [5]; at 50.0 µM 9.6%

O=C(NCCNC(=O)Nc1ccccc1S(=O)(=O)F)Nc1ccccc1S(=O)(=O)F
inactive: [6] -17% | [2]; at 50.0 µM -16.1% | [3]; at 50.0 µM 6.55% | [4]; at 50.0 µM -32.1% | [5]; at 50.0 µM -13%

Cc1c([N+](=O)[O-])cc(C(C)(C)C)c(O)c1[N+](=O)[O-]
inactive: [6] 60.6% | [1]; at 50.0 µM 63.1% | [3]; at 50.0 µM 43.5% | [4]; at 50.0 µM 27.1%
active: [5]; at 50.0 µM 70.6%

COc1ccc(P2(=S)OC(C)(C)C(C)(C)O2)cc1
inactive: [6] -24.7% | [2]; at 50.0 µM -23.7% | [3]; at 50.0 µM -51.6% | [4]; at 50.0 µM -11.4% | [5]; at 50.0 µM -43%

COc1cc(CC[N+](C)(C)C)cc(OC)c1OC
inactive: [6] 4.95% | [2]; at 50.0 µM 7.85% | [3]; at 50.0 µM 25.2% | [4]; at 50.0 µM 9.5% | [5]; at 50.0 µM 34.7%

CCc1c[c]([Hg][Cl])c(CC)c(CC)c1CC
active: [1]; [8] 99% | [1]; at 50.0 µM 99.7% | [2]; [8] 100% | [2]; at 50.0 µM 99.7% | [3]; [8] 90% | [4]; [8] 99% | [5]; [8] 99% | [5]; at 50.0 µM 98.6%
inactive: [1]; [7] 68% | [2]; [7] 40% | [3]; [7] 2% | [3]; at 50.0 µM 23.7% | [4]; [7] 7% | [4]; at 50.0 µM 16.1% | [5]; [7] 35%

C[N+](C)(C)NP(=O)(N[N+](C)(C)C)c1ccccc1
inactive: [6] 3.2% | [2]; at 50.0 µM -19.3% | [3]; at 50.0 µM 11.6% | [4]; at 50.0 µM 1.95% | [5]; at 50.0 µM -11.1%

NC(Cc1ccccc1)c1nccs1 (stereo not drawn)
inactive: [6] -8.95% | [2]; at 50.0 µM -7.65% | [3]; at 50.0 µM 11.2% | [4]; at 50.0 µM -30.1% | [5]; at 50.0 µM -2.6%

C/C(=C\c1ccccc1)[N+](=O)[O-]
active: [1]; [8] 100% | [1]; at 50.0 µM 93.2% | [2]; [8] 98% | [2]; at 50.0 µM 92.4% | [3]; [8] 97% | [4]; [8] 99% | [4]; at 50.0 µM 94.2% | [5]; [8] 99% | [5]; at 50.0 µM 99.3%
inactive: [1]; [7] 26% | [2]; [7] 26% | [3]; [7] 11% | [3]; at 50.0 µM 46.9% | [4]; [7] 12% | [5]; [7] 35%
